Assay results: PubChem BioAssay AID1159580 (chemical genetic matrix, 2015)
“And” between values parts separate entries of the source, which are not always exact repeats. Equal values may be shown once. The campaign covered roughly 5,500 compounds. About 2,000 (36%) were called active. Not shown: some 18% with an inconclusive outcome. Cut-off read from the data, not from the text of the source: active = normalized growth mostly below about 0.91 (no sharp cut-off); inconclusive = no clear call, values can overlap the other calls; inactive = mostly above about 0.92. This is one part of the list.

Assay: chemical genetic growth profiling, strain panel (AID 1159580);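 note: tested at 20 µM; growth read once vehicle control cultures reached saturation at 30 °C; 1 = growth at the plate median or of vehicle wells; lower values mean less growth of the strain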
Details: S. cerevisiae deletion strains, growth OD

Measured: normalized growth

CN(C)C(=O)Oc1ccc[n+](C)c1
inactive: locus YAL021C, strain ccr4, active compounds read low 1 | locus YAL026C, strain drs2, active compounds read low 1.01 | locus YAL030W, strain snc1, active compounds read low 0.998 | locus YAL040C, strain CLN3, active compounds read low 0.966 | locus YBL061C, strain skt5, active compounds read low 0.999 | locus YBR009C, strain hhf1, active compounds read low 0.996 | locus YBR021W, strain FUR4, active compounds read low 1.02 | locus YBR023C, strain chs3, active compounds read low 1 | locus YBR171W, strain sec66, active compounds read low 1 | locus YBR229C, strain ROT2, active compounds read low 1.02 | locus YBR231C, strain swc5, active compounds read low 1.03 | locus YBR279W, strain paf1, active compounds read low 1 | locus YCL011C, strain gbp2, active compounds read low 0.998 | locus YCL016C, strain dcc1, active compounds read low 1.01 | locus YCL029C, strain bik1, active compounds read low 1.02 | locus YCL061C, strain MRC1 (second series), active compounds read low 0.992 | locus YCL061C, strain MRC1, active compounds read low 1.01 | locus YCL069W, strain vba3, active compounds read low 1 | locus YCR088W, strain abp1, active compounds read low 1 | locus YDL005C, strain med2, active compounds read low 1 | locus YDL035C, strain GPR1, active compounds read low 1.03 | locus YDL040C, strain nat1, active compounds read low 1 | locus YDL074C, strain BRE1, active compounds read low 1 | locus YDL101C, strain DUN1, active compounds read low 1.01 | locus YDL134C, strain PPH21, active compounds read low 1.03 | locus YDL185W, strain tfp1, active compounds read low 1.01 | locus YDL192W, strain arf1, active compounds read low 1.02 | locus YDR001C, strain nth1, active compounds read low 1 | locus YDR069C, strain doa4, active compounds read low 1 | locus YDR101C, strain arx1, active compounds read low 1.02 | locus YDR137W, strain rgp1, active compounds read low 1.03 | locus YDR159W, strain sac3, active compounds read low 1 | locus YDR162C, strain NBP2, active compounds read low 1.02 | locus YDR195W, strain ref2 0.99 | locus YDR297W, strain sur2, active compounds read low 0.999 | locus YDR318W, strain mcm21, active compounds read low 1.02 | locus YDR334W, strain swr1, active compounds read low 1 | locus YDR335W, strain msn5, active compounds read low 0.996 | locus YDR363W, strain ESC2, active compounds read low 0.885 | locus YDR388W, active compounds read low 1.02 | locus YDR392W, strain spt3, active compounds read low 0.996 | locus YDR502C, strain sam2, active compounds read low 1.02 | locus YEL003W, strain gim4, active compounds read low 0.993 | locus YEL037C, strain rad23, active compounds read low 0.991 | locus YEL061C, strain CIN8 (second series), active compounds read low 0.993 | locus YEL061C, strain CIN8, active compounds read low 1.01 | locus YER002W, strain NOP16, active compounds read low 1.01 | locus YER015W, strain faa2, active compounds read low 0.989 | locus YER016W, strain bim1, active compounds read low 1 | locus YER110C, active compounds read low 1.03 | locus YER111C, strain swi4, active compounds read low 1.02 | locus YER155C, strain BEM2 (second series), active compounds read low 0.994 | locus YER155C, strain BEM2, active compounds read low 1.02 | locus YER167W, strain BCK2, active compounds read low 1.02 | locus YFR010W, strain ubp6, active compounds read low 1.01 | locus YGL078C, strain dbp3, active compounds read low 1.01 | locus YGL086W, strain mad1, active compounds read low 1 | locus YGL167C, strain pmr1, active compounds read low 1.01 | locus YGL173C, strain kem1, active compounds read low 1.01 | locus YGL227W, strain vid30, active compounds read low 1.01 | locus YGL240W, strain doc1, active compounds read low 1.01 | locus YGL248W, strain PDE1, active compounds read low 1 | locus YGL253W, strain hxk2, active compounds read low 1 | locus YGR135W, strain pre9, active compounds read low 1.05 | locus YGR229C, strain SMI1, active compounds read low 1.01 | locus YGR252W, strain gcn5, active compounds read low 1.01 | locus YHR013C, strain ard1, active compounds read low 1.01 | locus YHR027C, strain rpn1, active compounds read low 1.01 | locus YHR030C, strain SLT2, active compounds read low 1.02 and 1.01 | locus YHR079C, strain IRE1 (second series), active compounds read low 1.01 | locus YHR079C, strain IRE1, active compounds read low 1 | locus YHR094C, strain hxt1, active compounds read low 1.02 | locus YHR129C, strain ARP1, active compounds read low 1.01 | locus YHR142W, strain chs7, active compounds read low 0.994 | locus YHR200W, strain rpn10, active compounds read low 1.02 | locus YIL066C, strain RNR3, active compounds read low 1.02 | locus YIL073C, strain SPO22, active compounds read low 1.06 | locus YIL125W, strain kgd1, active compounds read low 1.02 | locus YIR030C, strain dcg1, active compounds read low 1.02 | locus YJL092W, strain hpr5, active compounds read low 1.02 | locus YJL095W, strain BCK1 (second series), active compounds read low 1.01 | locus YJL095W, strain BCK1, active compounds read low 0.994 and 1.04 | locus YJL115W, strain asf1, active compounds read low 0.993 | locus YJL129C, strain trk1, active compounds read low 1.01 | locus YJL134W, strain LCB3, active compounds read low 1.01 | locus YJL154C, strain vps35, active compounds read low 0.995 | locus YJL164C, strain tpk1, active compounds read low 1 | locus YJL166W, strain qcr8, active compounds read low 0.996 | locus YJL168C, strain set2, active compounds read low 1.01 | locus YJL187C, strain SWE1 (second series), active compounds read low 1 | locus YJL187C, strain SWE1, active compounds read low 1 | locus YJR043C, strain POL32, active compounds read low 1 | locus YJR066W, strain TOR1, active compounds read low 0.966
